D1 ag: Allosteric Agonists of the Human D1 Dopamine Receptor: qHTS; hit rate 1% among 360,000; HEK293 T-REx D1 cells, calcium flux, agonist mode; activation, % at 2 µM; D(1A) dopamine receptor (Homo sapiens), P21728; AID 504660, 2011; also: 0% is about no effect
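Tetracycline-induced HEK293 TREx D1 cells, force-coupled to calcium signalling, were dye-loaded with a no-wash calcium kit. Compound was pin-added after a 10 s baseline. Fluorescence was read kinetically at 1 cycle/s for 180 s, with calcium rises flagged as agonism.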
TRHR PAM: qHTS for Small Molecule Agonists and Allosteric Enhancers of Human TRH Receptor: Primary Screen for Enhancers; Thyrotropin-releasing hormone receptor (Homo sapiens), P34981; TRHR cells, fluo-8 calcium fluorescence, EC20 TRH enhancement; enhancement, % at 2 µM; hit rate 0.66% among 360,000; AID 493056, 2011; in the data active = enhancement above about 30%; also: 0% is about no effect
Target sequence (P34981 whole entry, looked up): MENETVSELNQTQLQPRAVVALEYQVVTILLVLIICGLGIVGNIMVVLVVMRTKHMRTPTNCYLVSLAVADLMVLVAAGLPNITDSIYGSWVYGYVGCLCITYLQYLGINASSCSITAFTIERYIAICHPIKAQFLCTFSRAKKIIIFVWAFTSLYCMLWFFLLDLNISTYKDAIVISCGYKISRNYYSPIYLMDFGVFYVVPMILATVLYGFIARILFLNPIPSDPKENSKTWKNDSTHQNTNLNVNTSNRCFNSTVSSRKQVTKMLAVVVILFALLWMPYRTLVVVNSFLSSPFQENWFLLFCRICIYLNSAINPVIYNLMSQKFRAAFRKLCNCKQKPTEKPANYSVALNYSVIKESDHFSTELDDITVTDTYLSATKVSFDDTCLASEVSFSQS
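Enhancer read-out: after compound pinning and an initial kinetic agonist-mode read, an EC20 of TRH (10 nM final) was injected and fluo-8 calcium signal (Ex 480/Em 530) followed at 1 s/cycle for 100 cycles in TRHR-expressing cells.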
TRHR ag: qHTS for Small Molecule Agonists and Allosteric Enhancers of Human TRH Receptor: Primary Screen for Agonists; hit rate 0.18% among 360,000; activation, % at 2 µM; Thyrotropin-releasing hormone receptor (Homo sapiens), P34981; TRHR cells, calcium flux fluo-8, FDSS agonist mode; also: 0% is about no effect
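Steps: seed TRHR cells overnight; add fluo-8 no-wash Ca dye, RT 30 min–1.5 h; record 10 s baseline; pin-transfer compounds; monitor fluorescence 1 cycle/s for the agonist window. Calcium increases flag candidate agonists.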
D1 antag: Antagonist of Human D 1 Dopamine Receptor: qHTS. HEK293 TREx D1 cells, calcium flux, dopamine EC80; active compounds read low. activity change, negative = inhibition, % at 10 µM. hit rate 3.2% among 360,000. AID 504652, 2011; in the data active = activity change below about -30%; also: % is scaled to controls: 0 for no effect and ±100 for the full control effect
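Antagonism measured as reduced calcium response to an EC80 dopamine addition following 180 s compound pre-read; cells were inducible HEK293 Trex D1 plated overnight at 30 C, read kinetically at 1 cycle/sec.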
D1 potentiator: Potentiators of Human D1 Dopamine Receptor: qHTS | D(1A) dopamine receptor (Homo sapiens), P21728 | potentiation, % at 10 µM | HEK293 TREx D1 cells, calcium flux, dopamine EC20 potentiation | hit rate 0.036% among 360,000; in the data active = potentiation above about 30%; also: 0% is about no effect
An asterisk follows results filed as active; . = no result given. In the library only some 4.7% were active in any assay of this set; here they are far more common. Rule as the data show it, unless noted: active = activation above about 30%; inactive = the rest.

SMILES | D1 ag | TRHR PAM | TRHR ag | D1 antag | D1 potentiator
O=C(CSc1nc(=O)n(Cc2ccccn2)c2c1CCC2)Nc1cccc(Cl)c1 | -2.1 | -1.1 | -0.4 | . | -0.6
O=C1CC(c2ccc(S(=O)(=O)NCc3ccncc3)cc2)CN1 (stereo not given) | 1.6 | 9.1 | 0.8 | -34.4* | -3.0
Cc1ccc2nc3sc(C(=O)Nc4ccc(F)cc4)cc3cc2c1 | 3.1 | 2.1 | 0.7 | 10.9 | 3.6
N#CC1=C(S)N(c2ccc(F)cc2)C(c2ccco2)NC1=O (stereo not given) | 4.0 | 4.7 | -0.2 | -1.5 | -4.0
Cc1ccc(Nc2cc(C)nc(NCc3ccccc3)n2)cc1 | 53.4* | 32.2* | 6.5 | 18.5 | -10.7
NC(=O)CC(NC(=O)Cc1cccc2ccccc12)c1ccc(NCc2ccccc2)c([N+](=O)[O-])c1 (stereo not given) | 2.8 | 9.2 | -0.3 | -31.1* | 0.8
O=C(c1cccc(S(=O)(=O)N2CCOCC2)c1)N(CCO)Cc1ccccc1 | 0.0 | -5.1 | 0.4 | -32.7* | -6.8
Cn1cc(Br)c(C(=O)N/N=C/c2cccc(OC3CSC3)c2)n1 | 1.7 | -2.3 | -0.1 | -30.2* | 2.2
CC(NC(=O)[C@H](Cc1c[nH]c2ccccc12)NC(=O)[C@@H]1Cc2ccccc2CN1)c1ccccc1 (stereo not given in full) | 7.7 | 30.2* | 0.1 | -4.8 | 5.1
Cn1c(-c2c(N)n(-c3ccccc3)c3nc4ccccc4nc23)nc2ccccc21 | 50.5* | 1.8 | 17.0 | 14.0 | -0.7
CCN1CCCC1CNC(=O)c1cc(OC)c(OC)c(OC)c1 (stereo not given) | 1.9 | 6.4 | 0.4 | -0.4 | 7.3
Cc1noc(C)c1CSc1ccc(Br)cc1 | 15.4 | 3.7 | -0.3 | -32.9* | -5.6
CCN1CCN(c2nc3ccccn3c(=O)c2/C=C(\C#N)S(=O)(=O)c2ccccc2)CC1 | 2.4 | 0.6 | 2.3 | -65.7* | -4.7
O=C(COC(=O)Cc1ccc(F)cc1)NCCc1ccccc1 | 2.2 | -0.5 | -0.7 | -4.7 | -2.8
CCN(CC(=O)Nc1ccc(NC(C)=O)cc1)C(=O)CCN1C(=O)C2CC=CCC2C1=O (stereo not given) | 2.8 | 10.0 | 0.1 | -43.9* | -4.5
COC(=O)CN1C(=O)C(C)=C(c2ccc(C)cc2)S1(=O)=O | 0.8 | -4.0 | -0.7 | -36.3* | -6.0
COC(=O)c1ccc(CN2CCN(C3CCCCC3)C(CCO)C2)cc1 (stereo not given) | -0.6 | 19.7 | -0.8 | 0.1 | -0.9
O=[N+]([O-])c1cc(Cl)c(O)c2ncccc12 | 2.9 | -1.6 | -0.2 | 1.4 | -2.1
COc1ccc(CC(=O)Nc2ccc(NC(=O)c3ccccc3F)cc2)cc1 | 54.1* | -1.9 | 3.5 | -7.2 | -4.1
COc1ccc(C(=O)/C(C#N)=N/Nc2cccc([N+](=O)[O-])c2)cc1 | 19.8 | -13.9 | 1.0 | -32.5* | -8.7
Cc1cc(C)n(-c2nc(NCCN(C)C)c3c4c(sc3n2)CCCC4)n1 | 32.8* | 2.7 | -0.7 | 6.8 | -3.6
CCOc1cc(C(=O)NCC(c2ccc(N(C)C)cc2)N2CCOCC2)cc(OCC)c1OCC (stereo not given) | -2.1 | -1.4 | -0.4 | -1.2 | 1.0
COc1ccc(CNC(=O)c2oc3c(c2C)-c2nn(Cc4ccc(Cl)cc4)cc2CC3)cc1 | -1.0 | 0.1 | 0.0 | -9.8 | 3.1
COc1cc(/C=C2\SC(=S)N(N3CCOCC3)C2=O)cc(OC)c1OC | 7.6 | -5.6 | 1.5 | -13.1 | 16.7
O=C(NCc1cccs1)C1CCCN(S(=O)(=O)c2cnc[nH]2)C1 (stereo not given) | 4.2 | 6.8 | 0.3 | -2.5 | .
SMILES | D1 ag | TRHR PAM | TRHR ag | D1 antag | D1 potentiator
O=C(c1ccc(NS(=O)(=O)c2ccccc2)cc1)N1CCN(Cc2ccc3c(c2)OCO3)CC1 | 3.4 | -0.8 | -0.3 | -18.7 | -9.3
O=C(Nc1cccc(O)c1)c1cc(-c2ccccc2Cl)on1 | 7.6 | -10.7 | 0.3 | -36.4* | 4.4
Cc1nc2ccc(S(=O)(=O)N(CC(=O)Nc3ccc(F)cc3F)Cc3ccccc3)cc2s1 | 1.1 | -1.0 | 0.1 | -28.4 | 2.2
COc1ccccc1OCCC(=O)OCC(=O)NCc1ccc(Cl)cc1 | 0.9 | 3.6 | -0.7 | -3.0 | -0.6
N#Cc1cc(N)c(Nc2ccccc2)cc1C#N | 9.7 | -13.5 | -0.7 | -41.1* | -11.1
COc1ccc(C)cc1NC(=O)C(=O)NCCc1csc2nc(-c3ccccc3F)nn12 | -0.2 | 2.8 | 0.7 | 6.9 | -0.5
O=C(CCC(=O)N1CCN(c2ccccc2F)CC1)N1CCN(c2ccc(F)cc2)CC1 | 3.8 | 0.9 | -0.3 | -13.6 | -1.1
Cc1cc(NC(=O)CCC(=O)N(Cc2ccco2)C(C(=O)NC2CCCCC2)c2cccs2)no1 (stereo not given) | 2.7 | -2.2 | -1.4 | 3.8 | 0.5
O=[N+]([O-])c1cc(Cl)c2cccnc2c1O | 30.1* | 1.6 | 6.1 | -11.9 | -2.7
COc1ccc(N2CCN(C(=O)CSc3nnc(NC(=O)C4CCC4)s3)CC2)cc1 | 2.2 | -1.6 | 0.8 | -32.0* | -4.2
Cc1ccc(S(=O)(=O)c2nc(-c3ccccc3Cl)oc2NCCCN2CCOCC2)cc1 | -1.2 | 34.5* | 1.0 | -7.7 | -3.8
COc1ccccc1/C=C/CN1CCN(c2ccccc2)CC1 | 2.4 | -0.2 | -0.1 | -53.7* | -8.5
CCc1ccc(NC(=O)Nc2cccs2)cc1 | 10.7 | -4.9 | 0.6 | -36.9* | -6.6
COc1ccc(CCNc2nc3cc(OC)c(OC)cc3c3nc(-c4cccnc4)nn23)cc1OC | 1.6 | -0.9 | -0.1 | 31.6 | 3.5
CC(C)N1CCc2c(sc(NC(=O)c3ccc(S(=O)(=O)N4CCOCC4)cc3)c2C(N)=O)C1 | 1.9 | 2.0 | 10.2 | -3.8 | -4.1
COc1ccc(NC(=O)c2ccc(NC3CC(=O)N(c4ccc(C)cc4C)C3=O)cc2)cc1 (stereo not given) | 6.0 | 6.7 | 0.6 | -31.5* | -2.9
Cc1cc(F)ccc1S(=O)(=O)Nc1ccc2oc3c(c2c1)CC(C)CC3 (stereo not given) | 36.8* | 16.7 | -0.4 | 0.2 | -6.8
Cc1ccc2oc(=O)c3cnn(CC(=O)N4CCN(c5cccc(C(F)(F)F)c5)CC4)c3c2c1 | -0.3 | -2.5 | -0.7 | -6.7 | 1.2
